Experimental findings from PubChem BioAssay AID504566 (NMMLSC, 2011) are described below.

Measured potencies and affinities stand elsewhere. Active and inactive are the calls of the source.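 Rule for the calls: active = combined score above 52, rewarding potency beyond a set limit and curve height beyond a set limit; inactive = the rest.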

For the test, the target named is Broad substrate specificity ATP-binding cassette transporter ABCG2 (Homo sapiens) (UniProt Q9UNQ0). As to the kind of experiment: ABCG2 efflux pump inhibitor potency, dose response, Ig-MXP3 cells, JC-1, flow cytometry, set 2 (AID 504566). The following applies: JC-1 efflux; series mostly up to 50 µM. (Flow cytometry measures light scatter and fluorescence of single cells or particles in a stream.)
Broad substrate specificity ATP-binding cassette transporter ABCG2 (Homo sapiens), sequence (Q9UNQ0 whole entry, looked up): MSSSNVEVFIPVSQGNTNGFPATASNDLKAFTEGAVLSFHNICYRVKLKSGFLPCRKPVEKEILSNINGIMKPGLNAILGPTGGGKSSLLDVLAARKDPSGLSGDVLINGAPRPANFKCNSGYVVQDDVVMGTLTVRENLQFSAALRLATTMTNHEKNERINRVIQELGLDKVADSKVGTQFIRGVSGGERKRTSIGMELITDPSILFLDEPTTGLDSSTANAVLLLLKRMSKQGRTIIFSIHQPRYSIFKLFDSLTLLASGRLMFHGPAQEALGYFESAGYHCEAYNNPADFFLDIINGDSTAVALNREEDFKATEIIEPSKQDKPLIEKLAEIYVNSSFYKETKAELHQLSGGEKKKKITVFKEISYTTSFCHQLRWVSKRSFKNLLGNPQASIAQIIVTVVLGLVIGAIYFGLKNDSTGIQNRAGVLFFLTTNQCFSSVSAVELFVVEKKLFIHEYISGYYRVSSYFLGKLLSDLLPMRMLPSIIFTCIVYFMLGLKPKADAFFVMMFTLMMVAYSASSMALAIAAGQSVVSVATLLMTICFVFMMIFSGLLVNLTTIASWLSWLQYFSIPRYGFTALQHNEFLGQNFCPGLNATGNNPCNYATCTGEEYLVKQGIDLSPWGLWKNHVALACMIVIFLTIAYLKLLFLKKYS
In the case of `O=S(=O)(c1ccccc1)N1CCN(c2cc(-c3ccccc3)nc3cc(-c4cccc(Cl)c4)nn23)CC1`, the call was inactive. The value for `CC(=O)N1CCN(c2c(C)c(C)nc3cc(-c4ccc(Cl)cc4)nn23)CC1` was “inactive”; that for `Cc1nc2cc(-c3cccs3)nn2c(N2CCN(C(=O)c3ccco3)CC2)c1C` was “inactive”.
